Experimental data as given in PubChem BioAssay AID1159580 (chemical genetic matrix, 2015).
Out of some 5,500 compounds screened, about 2,000 (36%) were called active. Roughly 18% stayed inconclusive and do not appear here. No stated cut-off is given here; in the data, active means normalized growth mostly below about 0.91 (no sharp cut-off); inconclusive means no clear call, values can overlap the other calls; inactive means mostly above about 0.92. The list shows a part of the results.

Assay: chemical genetic growth profiling, strain panel (AID 1159580);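 further: tested at 20 µM; growth read once vehicle control cultures reached saturation at 30 °C; 1 = growth at the plate median or of vehicle wells; lower values mean less growth of the strain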
Conditions: growth OD

Measured: normalized growth

COc1cc(NS(=O)(=O)c2ccc(N)cc2)ncn1
inactive: S. cerevisiae deletion strains, locus YJR075W, strain HOC1, active compounds read low 0.984 | S. cerevisiae deletion strains, locus YKL009W, strain mrt4, active compounds read low 0.982 | S. cerevisiae deletion strains, locus YKL068W, active compounds read low 0.986 | S. cerevisiae deletion strains, locus YKL085W, strain MDH1 (second series), active compounds read low 0.991 | S. cerevisiae deletion strains, locus YKL085W, strain MDH1, active compounds read low 0.991 | S. cerevisiae deletion strains, locus YKL160W, strain elf1, active compounds read low 0.98 | S. cerevisiae deletion strains, locus YKL190W, strain CNB1, active compounds read low 0.978 | S. cerevisiae deletion strains, locus YKR001C, strain vps1, active compounds read low 0.986 | S. cerevisiae deletion strains, locus YKR026C, strain gcn3, active compounds read low 0.968 | S. cerevisiae deletion strains, locus YKR091W, strain srl3, active compounds read low 0.99 | S. cerevisiae deletion strains, locus YLL001W, strain dnm1, active compounds read low 0.974 | S. cerevisiae deletion strains, locus YLL026W, active compounds read low 0.985 | S. cerevisiae deletion strains, locus YLL041C, strain sdh2, active compounds read low 0.982 | S. cerevisiae deletion strains, locus YLR027C, strain aat2, active compounds read low 0.988 | S. cerevisiae deletion strains, locus YLR039C, strain RIC1, active compounds read low 1.02 | S. cerevisiae deletion strains, locus YLR058C, strain SHM2, active compounds read low 0.972 | S. cerevisiae deletion strains, locus YLR102C, strain apc9, active compounds read low 0.986 | S. cerevisiae deletion strains, locus YLR113W, strain HOG1, active compounds read low 0.949 | S. cerevisiae deletion strains, locus YLR221C, strain rsa3, active compounds read low 0.985 | S. cerevisiae deletion strains, locus YLR258W, strain gsy2, active compounds read low 0.979 | S. cerevisiae deletion strains, locus YLR262C, strain YPT6 (second series), active compounds read low 0.985 | S. cerevisiae deletion strains, locus YLR262C, strain YPT6, active compounds read low 1.02 | S. cerevisiae deletion strains, locus YLR268W, strain sec22, active compounds read low 0.948 | S. cerevisiae deletion strains, locus YLR320W, strain mms22, active compounds read low 0.979 | S. cerevisiae deletion strains, locus YLR330W, strain CHS5, active compounds read low 0.998 | S. cerevisiae deletion strains, locus YLR342W, strain FKS1 (second series), active compounds read low 1.04 | S. cerevisiae deletion strains, locus YLR342W, strain FKS1, active compounds read low 1.02 | S. cerevisiae deletion strains, locus YLR357W, strain rsc2, active compounds read low 0.93 | S. cerevisiae deletion strains, locus YLR370C, strain arc18, active compounds read low 0.979 | S. cerevisiae deletion strains, locus YLR371W, strain rom2, active compounds read low 0.992 | S. cerevisiae deletion strains, locus YLR384C, strain iki3, active compounds read low 0.974 | S. cerevisiae deletion strains, locus YLR418C, strain cdc73, active compounds read low 0.983 | S. cerevisiae deletion strains, locus YML016C, strain PPZ1, active compounds read low 0.992 | S. cerevisiae deletion strains, locus YML032C, strain rad52, active compounds read low 0.991 | S. cerevisiae deletion strains, locus YML120C, strain ndi1, active compounds read low 1.01 | S. cerevisiae deletion strains, locus YML124C, strain tub3, active compounds read low 0.988 | S. cerevisiae deletion strains, locus YMR058W, strain fet3, active compounds read low 0.993 | S. cerevisiae deletion strains, locus YMR078C, strain ctf18, active compounds read low 0.981 | S. cerevisiae deletion strains, locus YMR125W, strain sto1, active compounds read low 0.963 | S. cerevisiae deletion strains, locus YMR129W, active compounds read low 0.996 | S. cerevisiae deletion strains, locus YMR205C, strain PFK2, active compounds read low 0.992 | S. cerevisiae deletion strains, locus YMR223W, strain ubp8, active compounds read low 0.981 | S. cerevisiae deletion strains, locus YMR231W, strain pep5, active compounds read low 0.975 | S. cerevisiae deletion strains, locus YMR263W, strain SAP30, active compounds read low 0.982 | S. cerevisiae deletion strains, locus YMR307W, strain GAS1, active compounds read low 1.1 | S. cerevisiae deletion strains, locus YNL067W, strain RPL9B, active compounds read low 0.981 | S. cerevisiae deletion strains, locus YNL071W, strain lat1, active compounds read low 0.969 | S. cerevisiae deletion strains, locus YNL153C, strain GIM3, active compounds read low 0.965 | S. cerevisiae deletion strains, locus YNL183C, strain NPR1, active compounds read low 0.933 | S. cerevisiae deletion strains, locus YNL209W, strain ssb2, active compounds read low 0.975 | S. cerevisiae deletion strains, locus YNL233W, strain BNI4, active compounds read low 0.987 | S. cerevisiae deletion strains, locus YNL248C, strain rpa49, active compounds read low 0.931 | S. cerevisiae deletion strains, locus YNL250W, strain rad50, active compounds read low 0.979 | S. cerevisiae deletion strains, locus YNL271C, strain bni1, active compounds read low 0.992 | S. cerevisiae deletion strains, locus YNL298W, strain CLA4, active compounds read low 0.983 | S. cerevisiae deletion strains, locus YNL307C, strain MCK1, active compounds read low 0.979 | S. cerevisiae deletion strains, locus YNL322C, strain KRE1 (second series), active compounds read low 0.955 | S. cerevisiae deletion strains, locus YNL322C, strain KRE1, active compounds read low 0.991 | S. cerevisiae deletion strains, locus YNR049C, strain mso1, active compounds read low 0.979 | S. cerevisiae deletion strains, locus YNR052C, strain pop2, active compounds read low 0.987 | S. cerevisiae deletion strains, locus YOL006C, strain TOP1, active compounds read low 0.965 | S. cerevisiae deletion strains, locus YOL012C, strain htz1 1.08 | S. cerevisiae deletion strains, locus YOL147C, strain pex11, active compounds read low 0.982 | S. cerevisiae deletion strains, locus YOR001W, strain rrp6, active compounds read low 0.998 | S. cerevisiae deletion strains, locus YOR061W, strain CKA2, active compounds read low 0.961 | S. cerevisiae deletion strains, locus YOR069W, strain VPS5, active compounds read low 0.992 | S. cerevisiae deletion strains, locus YOR070C, strain gyp1, active compounds read low 0.984 | S. cerevisiae deletion strains, locus YOR080W, strain dia2, active compounds read low 0.977 | S. cerevisiae deletion strains, locus YOR083W, strain WHI5, active compounds read low 0.989 | S. cerevisiae deletion strains, locus YOR106W, strain vam3, active compounds read low 0.981 | S. cerevisiae deletion strains, locus YOR136W, strain idh2, active compounds read low 0.981 | S. cerevisiae deletion strains, locus YOR144C, strain elg1, active compounds read low 0.982 | S. cerevisiae deletion strains, locus YOR184W, strain ser1, active compounds read low 0.989 | S. cerevisiae deletion strains, locus YOR231W, strain MKK1, active compounds read low 0.97 | S. cerevisiae deletion strains, locus YOR265W, strain rbl2, active compounds read low 0.991 | S. cerevisiae deletion strains, locus YOR270C, strain vph1, active compounds read low 0.95 | S. cerevisiae deletion strains, locus YOR290C, strain snf2, active compounds read low 0.976 | S. cerevisiae deletion strains, locus YOR316C, strain cot1, active compounds read low 0.982 | S. cerevisiae deletion strains, locus YPL051W, strain arl3, active compounds read low 0.981 | S. cerevisiae deletion strains, locus YPL055C, strain LGE1, active compounds read low 0.92 | S. cerevisiae deletion strains, locus YPL078C, strain atp4, active compounds read low 0.988 | S. cerevisiae deletion strains, locus YPL106C, strain sse1, active compounds read low 0.969 | S. cerevisiae deletion strains, locus YPL240C, strain hsp82, active compounds read low 0.997 | S. cerevisiae deletion strains, locus YPL256C, strain CLN2, active compounds read low 0.974 | S. cerevisiae deletion strains, locus YPR119W, strain clb2, active compounds read low 0.982 | S. cerevisiae deletion strains, locus YPR141C, strain kar3, active compounds read low 0.97 | S. cerevisiae deletion strains, locus YPR163C, strain tif3, active compounds read low 0.985 | S. cerevisiae deletion strains, locus YPR167C, strain met16, active compounds read low 0.994 | S. cerevisiae deletion strains, strain wtn01, active compounds read low 0.981 | S. cerevisiae strains, strain wild type, active compounds read low 0.981
